Rows were chosen to be rich in hits. Some 4.6% of all compounds tested hit in one or more screens of this group.
TIM10 inh: inhibits growth of TIM10 yeast strain. inhibition, % at 10 µM. actives 1.4% (n = 330,000). S. cerevisiae TIM10 strain growth, BacTiter-Glo luminescence, 24 h;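 active means inhibition of 40% or more at the single tested concentration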;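 further: wild-type TIM10 isogenic control strain grown at permissive 25 °C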
SKKanGAS inh: inhibitors of SKKanGAS S. pyogenes growth in kanamycin (SK-promoter or general growth effect) | BacTiter-Glo, 6 h | AID 1662 | inhibition, % at 7.5 µM | actives 1.3% (n = 300,000);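 active means mean replicate score, as percent of positive control median, at least 50; inconclusive means mean below 50 but one replicate at or above 50; inactive means mean and every replicate below 50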;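 further: strain carries kanamycin resistance gene driven by streptokinase promoter and grows in 40 µg/ml kanamycin; loss of luminescence reflects streptokinase promoter inhibition or plain growth inhibition; 0% = median of DMSO wells and 100% = positive control at its reference dose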
tim10-1 inh: growth inhibitors of tim10-1 mutant yeast | S. cerevisiae tim10-1 ts strain growth, BacTiter-Glo, 24 h | inhibition, % at 20 µM | actives 2.2% (n = 330,000) | AID 463190;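 active means inhibition of at least 40%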;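 further: mutant grown at 25 °C; 0% = DMSO wells with yeast and 100% = wells holding no yeast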
NALP3 yeast inh: blocks the NALP3 inflammasome reconstituted in yeast. inhibition, % at 10 µM. AID 2825. actives 0.39% (n = 330,000). Yeast reconstituted NLRP3/ASC/caspase-1, beta-gal luminescence, 24 h;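 active means inhibition of 50% or more; inactive means inhibition below 50%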;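 further: plate controls were induced DMSO wells for no effect and uninduced yeast grown without galactose for full effect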
PfHsp90 set2: inhibits growth of yeast expressing Plasmodium falciparum Hsp90; S. cerevisiae expressing PfHsp90, BacTiter-Glo ATP, 48 h; yeast lacking PDR1 and PDR3 efflux regulators; inhibition, % at 9.4 µM; actives 0.32% (n = 310,000);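 active means every replicate shows inhibition above about 80%, whatever the replicate mean, limit read from the data; inconclusive means mean inhibition reaches the set limit but some replicate falls short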;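 further: 0% = DMSO neutral controls and 100% = 20 µM radicicol positive controls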
tim23-1 inh: growth inhibitors of tim23-1 mutant yeast | inhibition, % at 20 µM | actives 1.3% (n = 330,000) | S. cerevisiae tim23-1 growth, BacTiter-Glo luminescence, 24 h;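 active means growth inhibition of the mutant yeast at or above 50%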;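 further: temperature-sensitive mutant grown at 25 °C; plate controls were DMSO-treated mutant yeast for no effect and medium wells lacking yeast for full effect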
tim10-1 confirm: confirmation of tim10-1 mutant yeast growth inhibitors; inhibition, % at 20 µM; AID 463213; actives 56% (n = 7,400); shares compounds with tim10-1 inh; S. cerevisiae tim10-1 ts strain growth, BacTiter-Glo, 24 h;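 active means inhibition of yeast growth at or above a set limit in either of two repeat tests at 20 µM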;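 further: tim10-1 mutant grown at permissive 25 °C to find synthetic lethal compounds; 0% = DMSO yeast wells and 100% = medium wells without yeast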
TIM10 conf: confirmation of TIM10 yeast growth inhibitors | shares compounds with TIM10 inh | S. cerevisiae tim10 strain growth, BacTiter-Glo luminescence, 24 h | inhibition, % at 10 µM | actives 63% (n = 4,600) | AID 463215;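 active means inhibition of yeast growth at or above a set limit in either of two replicates at 10 µM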;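 further: this counterscreen used the strain with wild-type TIM10; 0% = yeast with DMSO and 100% = medium wells lacking yeast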
* marks the source's active call; other numbers are inactive results; ? = inconclusive; . = no result given.

SMILES	TIM10 inh	SKKanGAS inh	tim10-1 inh	NALP3 yeast inh	PfHsp90 set2	tim23-1 inh	tim10-1 confirm	TIM10 conf
S=C(NCCCc1ccccc1)Nc1ccc(Cl)cc1	47*	-7	55*	27	-5	47	52*	-27
O=C1CCCc2c1[nH]c1ccccc21	1	0	2	17	.	0	.	.
Cc1nc(NS(=O)(=O)c2ccc(Br)cc2)c2c3c(sc2n1)CCC3	20	44	14	10	-15	32	.	.
COc1cc2nc(N(CCN(C)C)C(=O)c3ccc4ccccc4c3)sc2cc1OC	10	-9	5	8	-22	22	.	.
O=c1[nH]c2cc3c(cc2cc1CN(Cc1cccnc1)C(=S)NCc1ccco1)OCCO3	9	5	9	14	-17	19	.	.
S=C(NCCN1CCOCC1)N/N=C/c1c2ccccc2cc2ccccc12	42*	29	57*	-15	-6	30	43*	-18
CC1CN(C(=O)CSc2nnc(-c3ccccc3)o2)CC(C)O1 (stereo not drawn)	3	-3	8	15	10	13	.	.
CC(C)(C)c1ccc(-c2n[nH]c(=S)n2C2CCCC2)cc1	44*	0	41*	18	-14	48	30*	45*
COc1ccc2c(c1OC)C(=O)N1N=C(c3ccc(Cl)cc3)CC21 (stereo not drawn)	31	-2	46*	34	-7	39	33*	.
Cc1cc(Nc2ccc(F)c(F)c2)nc(-c2ccccc2O)n1	14	1	17	-5	-22	-1	.	.
CC/C(=N\Nc1ccccc1[N+](=O)[O-])c1ccc(O)cc1	40	18	57*	41	-43	38	39*	.
COc1cc(C(=O)/C=C/c2cccnc2)ccc1O	7	7	26	23	-6	15	.	.
CN(C)c1ccc(C(=S)N2CCN(S(=O)(=O)c3ccccc3)CC2)cc1	19	-8	40*	-4	-17	21	20	.
OCCC1CN(Cc2ccc(Oc3ncccn3)cc2)CCN1Cc1ccc(F)c(F)c1 (stereo not drawn)	-8	7	-6	-5	22	2	.	.
COc1cccc(C(=O)Nc2ccccc2N2CCCC2)c1	8	3	14	10	3	22	.	.
Cc1cccc(/C=C/C(=O)c2ccc(NC3=NCCCS3)cc2)c1	66*	.	54*	28	-9	1	50*	59*
CC(=O)Nc1sc(N)nc1-c1ccccc1	2	-3	-3	-1	-8	3	.	.
Clc1ccc2[nH]c3c(N4CCC5(CC4)OCCO5)ncnc3c2c1	3	9	21	20	.	22	.	.
CCOC(=O)C1CCN(S(=O)(=O)c2ccc(Cl)cc2OC)CC1	9	5	17	17	4	17	.	.
C#CCN(C(=O)c1cc(COc2cccc(C(F)(F)F)c2)on1)C1CCCCC1	24	26	28	-3	10	25	.	.
O=C(NN=C1c2ccccc2-c2ccccc21)c1ccccn1	48*	-14	41*	15	-15	20	25	39*
Cc1ccc(S(=O)(=O)CCC(=O)c2ccc(O)cc2O)cc1	55*	-1	54*	-22	37	48	47*	50*
Cn1c2ccccc2c(=O)c2c(=O)n(-c3ccccc3)c(-c3ccc(C(C)(C)C)cc3)nc21	82*	23	48*	15	-24	47	-5	-8
COC(=O)C1CCN(C(=O)c2sc3nc(-c4ccc(F)cc4)cn3c2C)CC1	55*	.	70*	4	5	40	64*	35*
O=C(Nc1ccccc1C(=O)NCc1ccccc1)c1ccccc1	46*	.	47*	11	7	36	42*	27
SMILES	TIM10 inh	SKKanGAS inh	tim10-1 inh	NALP3 yeast inh	PfHsp90 set2	tim23-1 inh	tim10-1 confirm	TIM10 conf
CC(C)c1ccccc1NC(=S)NN(Cc1ccccc1)c1ccccc1	52*	26	46*	4	23	34	32*	29*
CC1=CC(C)(C)N2C(=O)C3(SCC(=O)N3c3ccc(F)cc3)c3cc(C)cc1c32 (stereo not drawn)	41*	11	46*	3	.	43	26	37*
Cc1cc(C)c(C(=O)/C=C/c2ccc(C(C)C)cc2)c(=O)[nH]1	43*	3	49*	24	15	26	53*	37*
CCc1nccn1S(=O)(=O)c1ccccc1[N+](=O)[O-]	44*	-9	50*	6	-6	42	62*	57*
Cc1ccc(S(=O)(=O)N2[C@@H](c3ccccc3F)C(C(=O)O)=CC[C@H]2c2cccc(Cl)c2)cc1	-8	.	34	7	-8	9	.	.
CCOc1ccc(/C=C2\SC(N3CCc4ccccc4C3)=NC2=O)cc1	54*	18	47*	11	-44	28	35*	19
C=CCSc1nc2ccccc2n1C(=O)/C=C/c1cc(OC)c(OC)c(OC)c1	43*	-1	45*	42	15	44	49*	41*
Cc1[nH]c(C(=O)O)c(C#N)c1C(=O)c1ccccc1	6	0	8	4	14	5	.	.
Cc1ccsc1C(=O)C1CCCN(Cc2cc(F)ccc2-n2cccn2)C1 (stereo not drawn)	-6	19	-10	9	.	-8	.	.
O=C(NCC(=O)N(c1ccc(F)cc1)C(C(=O)NC1CCCC1)c1cccnc1)c1ccco1 (stereo not drawn)	-6	-2	14	8	17	4	.	.
CC(=O)Nc1ccc(C(=O)OCc2ccc(Cl)cc2)cc1	50*	-4	49*	32	-29	28	48*	35*
COc1ccc(CN(C)C(C)C(=O)N(C)CC(=O)Nc2ccc(C)cc2)cc1F (stereo not drawn)	4	.	8	7	.	23	.	.
Cc1cccn2c(=O)nc(SCC(=O)N3CCC(Cc4ccccc4)CC3)nc12	-10	-10	0	-1	.	-8	.	.
Cc1ccc(NC(=O)Cn2sc3nc(C)cc(C)c3c2=O)c(Cl)c1	81*	-3	86*	18	12	15	92*	96*
COC(=O)CNC(c1ccccc1)c1cc(Br)ccc1NC(=O)CCN1CCOCC1 (stereo not drawn)	51*	-8	51*	26	-53	34	42*	57*
